This is a sample that favours compounds with a hit; in the whole collection about 19% have one here.
HT1080 IDH1KD tx – qHTS for induction of synthetic lethality in tumor cells producing 2HG: qHTS for the HT-1080-IDH1KD cell line. HT-1080 IDH1 knockdown viability, ATP luminescence, 48 h. Potency, µM (top dose mostly 46.1 µM), for inactives: at the highest dose activity, negative = toxicity, most hits filed as cytotoxic. actives 2% (n = 360,000);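 note: potency is the fitted concentration of half-maximal effect; 0% = DMSO wells and -100% = cell-free medium wells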
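After a 2 h attachment period, IDH1KD HT-1080 cells took pin-transferred compound for 48 h at 37 °C; ATP-based luminescence after 10 min room-temperature reagent incubation reported viability.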
IL1B secr inh – qHTS for Inhibitors of Inflammasome Signaling: IL-1-beta AlphaLISA Primary Screen | activity change, % at 57.5 µM | THP-1 LPS/ATP IL-1B secretion, AlphaLISA, 16 h; active compounds read low | actives 4.7% (n = 360,000); in the data active = activity change below about -50%; inconclusive = mostly about -30% to -49%
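Secreted IL-1B measured by AlphaLISA bead assay after 16 h compound exposure of THP-1 cells; compounds (final up to 57.5 uM) added 1 h before LPS (250 ng/mL) and ATP (1.25 mM) stimulation; lower signal means less secretion.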
DT40 TDP1 CPT – qHTS for Inhibitors of human tyrosyl-DNA phosphodiesterase 1 (TDP1): qHTS in cells in presence of CPT; chicken DT40 Tdp1-/-;hTDP1 cells + 20 nM CPT, ATP luminescence, 48 h; actives 12% (n = 420,000); Potency, µM (highest dose often 46.2 µM), without a hit: top-dose activity change, negative = growth inhibition, most hits filed as inhibitors; AID 686979, 2013; note: potency is the fitted concentration of half-maximal effect; nearly all actives have a fitted effect of over 55% in size
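Cell growth measured by CellTiter-Glo luminescence after a minimum 48 h, 37 C compound exposure with 20 nM CPT in Tdp1-knockout DT40 cells stably expressing hTDP1, seeded 400/well; qHTS titration format.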
DT40 TDP1 no CPT – qHTS for Inhibitors of human tyrosyl-DNA phosphodiesterase 1 (TDP1): qHTS in cells in absence of CPT; Potency, µM (doses to about 46.2 µM), without a hit: at the highest dose activity change, negative = growth inhibition, actives largely listed as inhibitors; DT40 Tdp1-/- hTDP1 cells, no CPT, ATP luminescence, 48 h; actives 15% (n = 420,000); AID 686978, 2013; note: potency is the fitted concentration of half-maximal effect; nearly all actives have a fitted effect of over 55% in size
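Luminescent ATP content (CellTiter-Glo) served as the growth readout. Knockout chicken DT40 cells expressing human TDP1 were exposed to compounds without camptothecin for a minimum 48 hr at 37 °C.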
HT1080NT lethal – qHTS for induction of synthetic lethality in tumor cells producing 2HG: qHTS for the HT-1080-NT fibrosarcoma cell line | HT-1080-NT fibrosarcoma viability, CellTiter-Glo ATP luminescence, 48 h | Potency, µM (highest dose often 46.1 µM), for the others: at the top dose activity, negative = less viability, most hits filed as cytotoxic | AID 686970, 2013 | actives 1.6% (n = 360,000);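 note: NT is the 2HG producing partner of a matched IDH1 knockdown line; potency is the fitted concentration of half-maximal effect; 0% = DMSO-treated cells and -100% = media-only wells without cells; nearly all actives have a fitted effect of over 55% in size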
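Viability by CellTiter-Glo luminescence after 48 h compound exposure at 37C of HT-1080-NT cells (750/well, RPMI, 5% FBS). % activity scaled between DMSO wells and medium-only wells, then curve-fitted and categorized by curve class.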
* = called active by the depositor; ? = inconclusive; nt = not tested or not shown; [ ] = dose if it differs, or a comment. Unless noted, calls come from the whole dose curve; as a rule, active = well fitted curve in the direction sought with a large enough effect; inconclusive = small, poorly fitted or top-dose-only effect, or another doubt; inactive = no such curve, though single readings can be large; an effect the other way counts as inactive or inconclusive. Unless noted, % is set by controls: 0 for no effect and ±100 for the full control effect.

SMILES	HT1080 IDH1KD tx	IL1B secr inh	DT40 TDP1 CPT	DT40 TDP1 no CPT	HT1080NT lethal
CCOc1ccc(-c2cc(-c3nc(-c4cc(OC)c(OC)c(OC)c4)no3)[nH]n2)cc1Cl	nt	nt	5.8µM*	3.26µM*	nt
Cc1ccc(NC(=O)CNC(=O)c2ccco2)nc1	23.0%	24.4	0.6%	21.0%	29.4%
COc1cc(C(=O)C(=O)N2CCN(c3ccccc3)CC2)cc2ccccc12	-4.4%	-6.4	?	?	-10.7%
O=C(c1ccc2c(Cl)c3c(nc2c1)CCCC3)N1CCN(c2ccccc2)CC1	nt	nt	0.6%	-9.7%	nt
O=C1CC[C@H](OCc2ccccc2)CCN1[C@H](CSc1ccccc1)Cc1ccccc1	-0.6%	-8.3	-26.8%	?	1.6%
COc1cccc(C2CN(c3ccc(F)cc3F)N=C2c2cccs2)c1OC (stereo not given)	-2.6%	14.1	16.4µM*	?	-12.3%
Cc1ccc(NC(=O)Cn2c(=O)n(CCC(=O)N3CCc4ccccc4C3)c(=O)c3ccccc32)cc1	nt	nt	18.4µM*	16.4µM*	nt
Cc1nn(-c2ccc(F)cc2)c(Cl)c1C(=O)OC(C)C(=O)N(C)C1CCCCC1 (stereo not given)	-11.6%	-21.3	?	11.6µM*	-12.1%
Cc1nc(SCC(=O)N2CCCC2=O)c2c(C)c(C)sc2n1	3.2%	3.3	?	?	0.3%
Cc1ccc(-c2ccc(CN3C(C)C(=O)N(Cc4cn(Cc5ccco5)nn4)CCS3(=O)=O)cc2)c(C)c1 (stereo not given)	?	-60.8*	?	?	?
COc1ccc(C(=O)c2cc([N+](=O)[O-])ccc2N2CCN(C)CC2)cc1	5.17µM*	38.3	2.59µM*	3.26µM*	2.59µM*
Cc1ccc2sc(NNC(=O)C3COc4ccccc4O3)nc2c1C (stereo not given)	-1.6%	-10.7	25.9µM*	?	-2.9%
Cc1ccc(-c2nn3c(C)nnc3s2)cc1NC(=O)CSc1ccc(Cl)cc1	-0.7%	22.9	?	18.4µM*	-0.1%
Nc1nc(N)c(Cc2ccc(Cl)cc2Cl)c(N)n1	-9.6%	-6.1	25.9µM*	23.1µM*	-6.3%
c1ccc2c(C3=NNC(=NC4CC4)SC3)c[nH]c2c1	-3.2%	-96.1*	?	?	-15.4%
O=C(NNC(=S)NC(=O)c1ccccc1)c1ccc(O)cc1	?	47.6	16.4µM*	9.2µM*	-23.4%
COc1ccc(N2CCN(C(=O)CSc3nnc(-c4cc5ccccc5cc4O)n3C)CC2)cc1	?	-11.4	23.1µM*	18.4µM*	?
COc1ccc2nc(SCC(=O)/C(C#N)=C(\C)N)[nH]c2c1	17.6%	13.3	-10.9%	-7.3%	0.3%
Cc1cccc(NC(NC(=O)c2ccccc2[N+](=O)[O-])C(Cl)(Cl)Cl)c1 (stereo not given)	0.0%	-1.0	-29.4%	?	9.9%
CCCCNC(=O)C[C@@H]1C[C@@]2(C(=O)OCC)CCC=C2N(Cc2ccc3c(c2)OCO3)C1=O	1.7%	2.4	?	?	6.2%
Cc1[nH]c2ccccc2c1/C=C/c1cc[n+](C)cc1	-7.1%	9.2	0.651µM*	0.92µM*	-23.4%
Cc1cc(C)c(NC(=O)CCN2C(=O)c3ccccc3Sc3ncccc32)c(C)c1	nt	nt	?	20.6µM*	nt
O=C(NCCc1nnc2n1CCN(Cc1ccc(F)cc1)CC2)c1ccco1	nt	nt	0.2%	-1.5%	nt
COc1ccc(CN2C(=O)CN(S(C)(=O)=O)CC2(C)C(=O)NC(C)C)cc1 (stereo not given)	10.2%	?	22.8%	0.6%	10.9%
Cc1cccc(C(=O)OCC(=O)N(CC(C)C)c2c(N)n(Cc3ccccc3)c(=O)[nH]c2=O)c1C	-0.1%	-18.7	?	?	2.8%
SMILES	HT1080 IDH1KD tx	IL1B secr inh	DT40 TDP1 CPT	DT40 TDP1 no CPT	HT1080NT lethal
CCCNC(=O)CN1C(=O)c2ccccc2Sc2ncccc21	9.7%	0.7	3.9%	-12.0%	0.5%
Cc1ccccc1OCCc1c(C)[nH]c(=S)[nH]c1=O	2.06µM*	57.0	1.46µM*	0.82µM*	2.31µM*
O=C(CN1CCN(c2cccc(Cl)c2)CC1)Nc1ccc([N+](=O)[O-])cc1C(=O)Nc1ccccc1F	11.7%	15.6	?	23.1µM*	14.8%
O=[N+]([O-])c1ccccc1C=NNc1ccccc1	?	3.7	?	?	?
Nc1nc(Nc2cccc(F)c2)nc2ccccc12	?	-111.3*	18.4µM*	18.4µM*	?
CC(OC(=O)C1=NN(c2ccccc2)C(=O)CC1)C(=O)NC1CCCCC1C (stereo not given)	6.2%	-5.8	8.0%	-3.1%	3.1%
COCCN(Cc1cc2cc3c(cc2nc1Cl)OCO3)C(=O)Nc1ccc(F)cc1	17.3%	-70.9*	16.4µM*	11.2µM*	-4.2%
O=S(=O)(c1ccc(Cl)cc1)N1CCN(S(=O)(=O)N2CCCCCC2)CC1	20.2%	-14.6	8.2%	-4.5%	10.4%
COc1cc(/C=C/c2nc3ccccc3s2)cc(OC)c1O	3.8%	-10.8	-1.5%	-17.7%	0.2%
CCn1c(=O)c(C(=O)Nn2c(C)nc3ccccc3c2=O)c(O)c2ccccc21	-10.4%	29.6	16.4µM*	?	-7.0%
CCN(CC(=O)Nc1ccccc1OC)CC(=O)Nc1ccccc1C(F)(F)F	-12.6%	15.6	?	?	-8.8%
CCc1ccccc1NC(=O)Cn1nc(C(F)(F)F)c2c1CCC2	5.2%	-16.1	7.6%	?	2.0%
COc1cccc(C(C)(O)c2nc(-c3cc4ccccc4o3)cs2)c1 (stereo not given)	?	62.4	16.4µM*	23.1µM*	?
CC12CCC(c3c1nc1ccccc1[n+]3[O-])C2(C)C (stereo not given)	21.5%	2.8	?	18.4µM*	21.3%
CCC(Br)C(=O)Nc1ccc(OC)cc1 (stereo not given)	-8.6%	-3.4	-27.0%	-13.7%	-3.1%
